Shown are actives, neighbours in structure and some others; about 12% of the full set was active somewhere.
L3MBTL1 block – inhibitors of human L3MBTL1. Q9Y468. AlphaScreen L3MBTL1–H3K9me1 peptide binding. Potency, µM (top dose mostly 57.1 µM), inactives show at the highest dose activity, negative = inhibition, hits mostly inhibitors. actives 0.66% (n = 230,000); also: % is scaled to controls: 0 for no effect and ±100 for the full control effect; nearly all actives have a fitted effect of over 60% in size
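AlphaScreen assay: L3MBTL1 (50 nM final) was preincubated 30 min at room temperature with biotinylated H3(1-15)K9me1 peptide (75 nM final), then 30 min with library compounds; streptavidin donor and nickel chelate acceptor beads (10 ug/mL final) added, 30 min dark.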
G9a inh – G9a (human) methyltransferase inhibition; Potency, µM (highest dose often 102 µM), for the others: top-dose activity, negative = inhibition, most hits filed as inhibitors; AID 504332; G9a H3K9 monomethylation, AlphaScreen, 2 h; actives 8.8% (n = 350,000); also: % is scaled to controls: 0 for no effect and ±100 for the full control effect; nearly all actives have a fitted effect of over 75% in size
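Readings reflect AlphaScreen signal from monomethyl-H3K9 antibody detection. HMT at 20 nM; substrate b-H3K9 500 nM; cofactor SAM 20 uM; 2 h RT reaction; compounds tested as titrations in qHTS with 15 min preincubation.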
BAZ2B block – inhibitors of human BAZ2B bromodomain. Q9UIF8. AlphaScreen BAZ2B-H3K14Ac peptide displacement. Potency, µM (titrated, usually from 114 µM), for the others: at the highest dose activity change, negative = inhibition, most hits filed as inhibitors. actives 4.4% (n = 360,000). AID 504333; also: % is scaled to controls: 0 for no effect and ±100 for the full control effect; nearly all actives have a fitted effect of over 60% in size
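Multi-concentration screen (max 110 uM) measuring displacement of acetylated histone H3 peptide from BAZ2B by AlphaScreen, using 50 nM protein, 50 nM peptide and 10 ug/mL streptavidin donor plus Ni-chelate acceptor beads.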
HP1b chromo inh – blocks HP1-beta chromodomain binding to methylated histone tails; AlphaScreen HP1-beta / biotin-H3K9me3 peptide binding; Potency, µM (top dose mostly 114 µM), inactives show at the top dose activity change, negative = inhibition, actives largely listed as inhibitors; actives 0.56% (n = 390,000); AID 540317; also: nearly all actives have a fitted effect of over 70% in size
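Compound inhibition of the preformed complex between 50 nM HP1-beta and 50 nM biotinylated H3K9me3 peptide was read by AlphaScreen. Buffer was PBS pH 7.4 with 0.01% Tween-20. Incubations ran 30 min at room temperature, with 10 ug/mL donor/acceptor beads.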
Sfp inh – Sfp phosphopantetheinyl transferase inhibition; Q9F4F7; Biochemical Sfp PPTase activity, qHTS; Potency, µM, for the others: largest response in the series, negative = inhibition, actives largely listed as inhibitors; actives 3.5% (n = 310,000); AID 1490;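 also: the enzyme is Sfp with the accession as filed and its product quenches rhodamine fluorescence; 0% = enzyme reaction without inhibitor and -100% = no enzyme wells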
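Sfp 15 nM + cpd, 15 min RT; start w/ rhodamine-CoA 5 uM, BHQ-2-YbbR 12.5 uM (final); 50 mM Hepes pH 7.6, 10 mM MgCl2, 0.01% NP-40, 0.01% BSA; read 525/598 nm at 0 and 30 min.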
JMJD2A Tudor – blocks the human JMJD2A Tudor domain; O75164; AlphaScreen JMJD2A-Tudor / H3K4me3 peptide binding; Potency, µM (top dose mostly 114 µM), for the others: at the top dose activity change, negative = inhibition, actives largely listed as inhibitors; actives 4.4% (n = 390,000); AID 504339; also: % is scaled to controls: 0 for no effect and ±100 for the full control effect; nearly all actives have a fitted effect of over 50% in size
* marks the source's active call; other numbers are inactive results; ? = inconclusive; / = no result given; ! = a repeat was not active; [ ] = dose if it differs, or a comment. Calls follow the shape of the dose curve; as a rule, active = well fitted curve in the direction sought with a large enough effect; inconclusive = small, poorly fitted or top-dose-only effect, or another doubt; inactive = no such curve, though single readings can be large; an effect the other way counts as inactive or inconclusive. Potency is read from the fitted curve at half-maximal effect.

SMILES	L3MBTL1 block	G9a inh	BAZ2B block	HP1b chromo inh	Sfp inh	JMJD2A Tudor
Cc1[nH]n(-c2ccccc2)c(=O)c1N=Nc1nccs1	/	14µM*	32µM*	-25%	10%	?
CN(C)CCCc1cc(C(=O)Nc2ccc(-c3ccncc3)cc2)ccc1O	/	25µM*!	/	/	-1%	/
COc1nsnc1NS(=O)(=O)c1ccc(NC(=S)NC(=O)c2ccncc2)cc1	-8%	-9%[59 µM]	-27%	-23%	79µM*	-25%
COC(=O)C1=C(C)NC(=O)/C1=C\c1ccc2c(c1)OCO2	-3%	/	-29%	20%	4%	-6%
O=C1/C(=C/c2ccc(O)c(O)c2)Oc2cc(O)ccc21	/	?	56µM*	-4%	?	-30%
COc1ccc(C(CC(=O)N2CCOCC2)c2c(OC)cc(OC)c3c(-c4ccccc4)cc(=O)oc23)cc1 (centres undefined)	/	-17%[59 µM]	56µM*	9%	-14%	56µM*
c1coc(CNc2nc[n+]3c4c2ncn4CC3)c1	/	/	/	24%	/	-13%
Cc1cc(-c2ccc(C)c(S(=O)(=O)Nc3cccc(C#N)c3)c2)on1	/	-3%[59 µM]	-2%	18%	/	-11%
O=C1/C(=C\c2ccccn2)SC(=S)N1Nc1ncc(C(F)(F)F)cc1Cl	-11%	10µM*	79µM*	-33%	50µM*	56µM*
COc1ccc2ncc3c(-c4ccc(C)c(C)c4)nn(CC(=O)Nc4ccccc4)c3c2c1	/	5%[59 µM]	-8%	34%	/	-23%
O=C1COc2ccc(C(=O)COC(=O)COc3ccccc3[N+](=O)[O-])cc2N1	-4%	?	-15%	5%	-18%	-6%
Cc1cc(C)c(NC(=O)CCCn2c(C)c3cnn(-c4ccccc4)c(=O)c3c2C)c(C)c1	/	-8%[59 µM]	?	19%	/	-34%
C[C@H](N)c1nnc(SCC(N)=O)o1	/	13µM*	56µM*	-17%	-20%	-19%
COc1cc(-c2nn3c(COc4ccccc4)nnc3s2)cc(OC)c1OC	3%	5µM*	-2%	?	56µM*	-20%
COc1ccc(-c2c(C)nn3c(-c4ccccc4)cc(-c4ccccc4)nc23)cc1OC	/	?	?	?	/	-27%
COc1ccc(NC(=O)C(CCCCNC(=O)OC(C)(C)C)NC(=O)OCc2ccccc2)cc1 (centres undefined)	3%	3.5µM*	?	1%	4%	?
COc1ccc(S(=O)(=O)NC(CC(=O)O)c2ccco2)cc1 (centres undefined)	8%	1%	3%	32%	11%	-4%
Cc1ccc(NC(=O)Cn2cnc3onc(-c4ccc(F)cc4)c3c2=O)c(Cl)c1	/	-3%[59 µM]	12%[57.1 µM]	23%	/	-14%
CCOC(=O)c1ccc(CN(Cc2ccccc2C)S(=O)(=O)c2ccc(F)c(C)c2)cc1	/	52%[59 µM]	-1%	49%	/	23%
CCOc1cc(N2CCOCC2)c(OCC)cc1NC(=O)COc1cccc(CC)c1	-13%	?	?	-2%	/	?
Cc1ccccc1-c1nn2c(-c3ccccc3)nnc2s1	37%	16%[12.7 µM]	24%	33%	56µM*	2%
CCCCCC(=O)N/N=C(\C)c1ccccn1	5%	?	-33%	43%	?	-19%
COc1ccc(NC(=O)c2cc(=O)c3ccccc3o2)cc1Cl	-2%	56µM*	-34%	26%	4%	-22%
Cc1ccccc1C(=O)Nc1ccc2nc(SCC(=O)N3CCc4ccccc43)sc2c1	/	8%[59 µM]	-15%	69%	/	5%
Nc1c(C(=O)Nc2ccc(F)cc2)sc(=S)n1-c1ccccc1F	/	7.9µM*	-12%	-22%	32µM*	-19%
SMILES	L3MBTL1 block	G9a inh	BAZ2B block	HP1b chromo inh	Sfp inh	JMJD2A Tudor
O=C(O)c1csc(-c2cccs2)n1	2%	79µM*	-18%	22%	14%	-8%
O=[N+]([O-])c1ccc([S+](=O)([O-])N2CCN([S+](=O)([O-])c3ccc4c(c3)OCCO4)CC2)c([N+](=O)[O-])c1	/	/	/	/	/	-6%
Cc1oc2ncn(CC(C)C)c(=O)c2c1C(=O)NCCCN(C)Cc1ccccc1	/	-24%[59 µM]	8%[57.1 µM]	29%	/	-6%
CCOC(=O)c1ccccc1N/C=C/C(=O)c1cccs1	2%	32µM*	18%	85%	-16%	16%
Cc1ccc2cc(CN(Cc3ccco3)C(=O)c3cccs3)c(=O)[nH]c2c1	-8%[11.4 µM]	13%[12.7 µM]	-35%	7%	25µM*	-20%
C#CCOCCOCCOCCNc1nc(N2CCOCC2)nc(N2CCN(C(=O)[C@H](Cc3cc4ccccc4[nH]3)n3cc([C@@H](N)C(C)CC)nn3)CC2)n1 (some centres undefined)	-16%	?	?	21%	-4%	?
CCCCN1CC(O)C(O)C(O)C1CO (centres undefined)	/	-2%[12.7 µM]	/	/	2%	/
CCn1c(SCC(=O)N/N=C/C=C\c2ccco2)nc2ccccc21	32µM*	16µM*	45µM*	-11%	10µM*	?
O=C(c1cnccn1)N1CCC2(CCCN(Cc3ccncc3)C2)CC1	/	9%[12.7 µM]	/	/	0%	/
Cc1ccc(NC(=O)c2cnn3c(C(F)F)cc(-c4ccccc4)nc23)cc1F	/	-13%[59 µM]	3%	46%	/	-1%
Cc1cc2nc(-c3ccc(Cl)cc3)cc(C(F)(F)F)n2n1	/	19%[59 µM]	75%	98%	/	13%
COc1ccc2cc(C#N)c(SCC(=O)OCc3ccccc3)nc2c1	/	/	/	74%[57 µM]	/	-11%[57.1 µM]
CNCCc1ccccn1	3%	5%[21.5 µM]	?	?	-24%	?
Cc1ccc(NC(=O)c2ccc3oc(=O)c(S(=O)(=O)c4ccccc4)cc3c2)cc1C	/	-3%[59 µM]	-10%	9%	/	-13%
COc1cccc(NC(=O)Cn2c(=O)n(CCCCC(=O)NCCc3ccccc3)c(=O)c3ccccc32)c1	/	4%[59 µM]	2%	11%	/	-22%
CCOC(=O)c1c(C)oc2nc(C)nc(Nc3cc(C)ccc3OC)c12	/	-16%[59 µM]	12%[57.1 µM]	33%	/	-1%
COc1ccc(CNCC(O)(c2ccc(Cl)cc2)c2ccc(Cl)cc2)cc1OC	-4%	-2%	-10%	12%	45µM*	-25%
CCc1ccccc1N1CC(c2nc3ccccc3n2Cc2cccc(C)c2)CC1=O (centres undefined)	/	1µM*	-23%	8%	/	-33%
c1ccc2sc(SCSc3nc4ccccc4s3)nc2c1	117%	/	108%	254%	-2%	161%

High-throughput results deposited in PubChem by National Center for Advancing Translational Sciences (NCATS).
